In PubChem BioAssay (NCATS) one finds activity change, negative = inhibition, activity, negative = inhibition and Potency data, which are given here for 23 compounds.

A short description of assay [1]: AP1 Signaling Pathway (AID 357).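 Also: ME-180 reporter cells stimulated with EGF at its EC50 level; % is scaled to controls: 0 for no effect and ±100 for the full control effect.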 Particulars: ME-180 AP-1-bla reporter, EGF-induced, beta-lactamase ratio, 5 h; at 17.2 µM (top of the series) unless noted. The method, boiled down: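 Beta-lactamase reporter under AP-1 response element, ME-180 background. Stimulus: EC50 EGF. Compound exposure 5 h, 37 °C. Detection: CCF4, 2.5 h RT, 460/530 nm. Values: AC50 from titration.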

The nature of assay [2]: NFAT Signaling Pathway (AID 444).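 Also: carbachol stimulus at about its EC50 of 1 µM final; % is scaled to controls: 0 for no effect and ±100 for the full control effect.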 Particulars: Jurkat NFAT-bla M1, carbachol, beta-lactamase ratio, 5 h; at 17.2 µM (top of the series) unless noted. The method, boiled down: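 Read-out: CCF4 FRET ratio (460 nm/530 nm) after 1 h RT dye loading, used for %activity and AC50 from titration series. Cells: Jurkat NFAT-β-lactamase/M1 line, treated with compound plus 1 uM carbachol for 5 h, 37 °C.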

The nature of assay [3]: Stat Signaling Pathway (AID 446).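 Also: ME-180 cervical cancer cells given 40 pM IL-6 alongside compound; SIE-controlled beta-lactamase reporter measured as 460/530 nm FRET emission ratio; % is scaled to controls: 0 for no effect and ±100 for the full control effect.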 The following applies: ME-180 (cervical carcinoma) SIE beta-lactamase reporter, IL-6 stimulated, 5 h; at 17.2 µM (top of the series) unless noted. The method, boiled down:
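Normalization used AC90 stimulation (300 pM IL-6) and AC90 inhibition (125 nM pan-JAK inhibitor at 40 pM IL-6). The underlying signal is SIE-driven beta-lactamase in ME-180 cells after 5 h IL-6 exposure with compound.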

Assay [4] addresses Glucocorticoid receptor (Homo sapiens) (UniProt P04150). In words: GR-GFP Redistribution (AID 450;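 active = compounds whose dose series gives a full or clear partial fitted curve of increased nuclear translocation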; also: potency is read from the fitted curve at half-maximal effect). The following applies: U2OS GR-GFP nuclear translocation, laser cytometry, 2 h; series mostly up to 20.6 µM.

A number with no mark means an inactive call. Results filed as inconclusive are left out. Activity calls are given as the source filed them. Unless noted, calls follow the shape of the dose curve; as a rule, active = well fitted curve in either direction with a large enough effect (not every such curve was filed as active); inconclusive = small, poorly fitted or top-dose-only effect, or another doubt; inactive = flat fitted curve, though single readings scatter. Bounds are passed on as bounds.

Chain of Glucocorticoid receptor (Homo sapiens) (P04150 whole entry, looked up): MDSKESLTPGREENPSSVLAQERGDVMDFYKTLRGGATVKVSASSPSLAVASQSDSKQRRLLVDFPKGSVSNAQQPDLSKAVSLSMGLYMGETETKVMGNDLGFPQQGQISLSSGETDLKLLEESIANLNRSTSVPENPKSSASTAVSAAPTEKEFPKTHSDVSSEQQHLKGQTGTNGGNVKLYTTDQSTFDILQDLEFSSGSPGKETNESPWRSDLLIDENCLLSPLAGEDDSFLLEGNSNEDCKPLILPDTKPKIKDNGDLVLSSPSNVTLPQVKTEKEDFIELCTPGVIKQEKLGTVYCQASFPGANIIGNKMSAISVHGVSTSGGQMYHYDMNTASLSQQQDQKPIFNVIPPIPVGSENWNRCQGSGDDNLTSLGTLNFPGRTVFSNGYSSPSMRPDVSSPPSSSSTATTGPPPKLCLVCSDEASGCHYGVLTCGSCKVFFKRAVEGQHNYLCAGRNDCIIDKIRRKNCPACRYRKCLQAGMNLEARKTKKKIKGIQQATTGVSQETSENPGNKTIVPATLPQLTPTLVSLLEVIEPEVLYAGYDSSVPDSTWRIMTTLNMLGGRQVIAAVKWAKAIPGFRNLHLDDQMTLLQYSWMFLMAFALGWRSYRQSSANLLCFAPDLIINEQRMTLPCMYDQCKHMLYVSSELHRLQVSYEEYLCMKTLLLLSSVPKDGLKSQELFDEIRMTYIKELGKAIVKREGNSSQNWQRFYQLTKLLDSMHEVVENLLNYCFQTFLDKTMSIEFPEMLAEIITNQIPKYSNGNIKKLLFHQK

For `CCC1CC2(C)NC(=O)c3c(sc4c3CC(C)(C)OC4)N2C1=O` (configuration not stated), the activity change, negative = inhibition is -7.1% in assay [1] and -20.5% in assay [2]. Besides, the activity, negative = inhibition in assay [3] is -10.3%. In addition, the Potency in assay [4] was more than 20.6 µM.
Regarding `CC1(C)Cc2c(sc3c4nnnn4c4nnnn4c23)CO1`, the results for the activity change, negative = inhibition in assay [1] and in assay [2] were -28.3% and -96.8% (active), respectively. Besides, in assay [3], the activity, negative = inhibition is -26.4%. Moreover, the Potency in assay [4] is more than 20.6 µM.
For `CCN(CC)C(=O)CN(C#N)c1nc(NC(C)C)nc(NC(C)C)n1` the same measures were 4.86%, -0.753%, 8.05% and more than 20.6 µM.
With `O=C(Nc1ccc2c(c1)OCO2)c1cc2n(n1)C(C(F)(F)F)CC(c1ccccc1)N2` (configuration not stated), the activity change, negative = inhibition in assay [1] is 6.53%; in assay [2] it was 6.64%. In assay [3], the activity, negative = inhibition was -1.67%. Also, in assay [4], the Potency was more than 20.6 µM.
For `Cc1cc(C)n(CC(=O)n2c3c(c4ccccc42)CCCC3)n1` the same measures were 5.13%, 0.496%, 9.09% and more than 20.6 µM.
For `CCCOc1ccc(-c2nnc(N)s2)cc1` the same measures were 9.15%, 2.03%, 5.95% and more than 20.6 µM.
On the same counts, the results for `COC(=O)c1ccc(OC(=O)c2ccc(OC)c(OC)c2)c(OC)c1` are -0.243%, -10.5%, -2.16% and more than 20.6 µM.
`O=C1CC(c2ccccc2)NC(=O)N1` (configuration not stated): the activity change, negative = inhibition was 8.17% in assay [1] and -2.15% in assay [2]. Further, in assay [3], the activity, negative = inhibition is -0.378%. Further, the Potency in assay [4] is more than 20.6 µM.
For `CSc1nc(O)c(Cc2ccccc2)c(=O)[nH]1` the same measures were -12.8%, 14.1%, 0.301% and more than 20.6 µM.
For `O=C(NCCc1ccccc1)/C(=N\O)c1ccccc1` the same measures were -2.29%, 11.6%, -3.56% and more than 20.6 µM.
On the same counts, the results for `CCOC(=O)CCCCC(=O)NC(CO)C(=O)NC` (configuration not stated) are 13.2%, 6.3%, 8.86% and more than 20.6 µM.
For the compound `Cn1c(=O)c2c(nc(Br)n2CCSc2ncccn2)n(C)c1=O`, the figures for the activity change, negative = inhibition in assay [1] and in assay [2] were 10.3% and 8.82%, respectively. Moreover, the activity, negative = inhibition in assay [3] was -0.734%. Moreover, the Potency in assay [4] was more than 20.6 µM.
For `COc1ccc(C2(CN(C(C)=O)C(C)=O)CCCC2)cc1OC`, the activity change, negative = inhibition in assay [1] is 4.19%; in assay [2] it was 4.27%. Further, the activity, negative = inhibition in assay [3] is 1.89%. For the same compound, in assay [4], the Potency is more than 20.6 µM.
Consider `CCC(C(=O)Nc1nccs1)(C(F)(F)F)C(F)(F)F`, for which the values for the activity change, negative = inhibition in assay [1] and in assay [2] were 0.462% and 11.5%, respectively. The activity, negative = inhibition in assay [3] is -9.76%. The Potency in assay [4] was more than 20.6 µM.
For `CC1(C)Cc2c(c(N3CCOCC3)nc3sc4c(=O)[nH]cnc4c23)CS1` the same measures were 4.29%, 5.56%, -18.3% and more than 20.6 µM.
With `COc1ccc2c(=O)c(-c3nc(C)cs3)coc2c1`, the activity change, negative = inhibition is 13.2% in assay [1] and 15.3% in assay [2]. Besides, the activity, negative = inhibition in assay [3] was 12.4%. In assay [4], the Potency is more than 20.6 µM.
Take `COc1ccc(OCC(=O)OCCN(C)C)cc1`: the activity change, negative = inhibition was 7.78% in assay [1] and 11.6% in assay [2]. Besides, the activity, negative = inhibition in assay [3] is -3.32%. Besides, the Potency in assay [4] was more than 20.6 µM.
On to `Cc1cc(C)c(C#N)c(OCC(=O)c2ccccc2)n1`, for which the activity change, negative = inhibition in assay [1] is -15.4%; in assay [2], -4.3%. Moreover, the activity, negative = inhibition in assay [3] was -6.66%. For the same compound, the Potency in assay [4] is more than 20.6 µM.
For `Cc1cc(C)n(C(=O)CNC(=O)C2COc3ccccc3O2)n1` (configuration not stated) the same measures were 15.9%, -7.83%, 24.9% and more than 20.6 µM.
Consider `Cc1cc(OCCN2CCOCC2)nc2ccccc12`, for which the figures for the activity change, negative = inhibition in assay [1] and in assay [2] were -9.97% and 23.5%, respectively. Also, the activity, negative = inhibition in assay [3] was 1.79%. The Potency in assay [4] is more than 20.6 µM.
For `CC1(C)Cc2c(oc3ncn4ncnc4c23)CO1` the same measures were -9.2%, -1.16%, 7.25% and more than 20.6 µM.
On the same counts, the results for `CCOc1ccc2nc(NC(NC(C)=O)(C(=O)OC)C(F)(F)F)sc2c1` (configuration not stated) are 5.71%, 0.18%, -4.87% and more than 20.6 µM.
On the same counts, the results for `OCCNC1=NCCN1` are -9.49%, 3.37%, 1.85% and more than 20.6 µM.
